Source: PubChem BioAssay
Records with an inconclusive call do not appear. The source made the active and inactive calls.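 The calls were made as follows, unless noted: active = efflux inhibition above 0.42, the validation set average plus 4 SD; inconclusive = no clear call, values can overlap the other calls; inactive = the rest.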

How the values were obtained:
[1] = rapamycin-like changes in RPL19A-GFP expression – cell-based, S. cerevisiae, multiplex flow cytometry, primary screen (AID 1862; in the data active = percent of DMSO control GFP below about 86%;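 also: lower values mimic rapamycin by blocking the RPL19A rise seen in DMSO cells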); details: S. cerevisiae RPL19A-GFP strain, flow cytometry fluorescence, 3 h; at 10 µM; stronger effect = lower value
[2] = TOR pathway GLN3 branch reporter MEP2-GFP changes – S. cerevisiae, multiplex flow cytometry, primary screen (AID 1867;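 active = GFP response, as percent of the DMSO control, above the screen-wide mean plus 3 SD, about 139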;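 also: median GFP channel fluorescence of barcode-gated MEP2-GFP cells measured by flow cytometry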); details: S. cerevisiae MEP2-GFP strain, 3 h, at 10 µM, stronger effect = higher value, 100% means same as DMSO wells
[3] = TOR pathway RTG branch CIT2 reporter changes – S. cerevisiae, GFP fusion, multiplex flow cytometry, primary screen (AID 1870;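 active = percent response above a set limit, the screen-wide mean plus 3 SD, cut at about 130% in these data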;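 also: barcoded CIT2-GFP strain pooled with four other GFP strains with rapamycin as positive control; median GFP fluorescence per well over plate mean of DMSO wells so 100% = DMSO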); details: S. cerevisiae CIT2-GFP expression, 3 h, at 10 µM, stronger effect = higher value
[4] = TOR pathway LAP4-GFP level changes – S. cerevisiae, multiplex flow cytometry, primary screen (AID 1873;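 active = GFP signal, as percent of the solvent control, above the screen mean plus 3 SD, about 149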); details: S. cerevisiae LAP4-GFP expression, 3 h, at 10 µM, stronger effect = higher value
[5] = yeast AGP1-GFP level changes, GLN3 branch – cell-based, multiplex flow cytometry, S. cerevisiae, primary screen (AID 1887;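 active = GFP signal above the screen-wide mean plus 3 SD, that is over about 124.5% of the solvent control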;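 also: AGP1-GFP fusion strain of S. cerevisiae within a five-strain barcoded multiplex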); details: 3 h, at 10 µM, stronger effect = higher value
[6] = reduced mouse 2C T cell binding to pMHC/ICAM-1 vesicles – MLPCN validation set, flow cytometry, LFA-1/ICAM-1 modulator project, pilot screen (AID 2523;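 active = response below a set limit, under 55% cells CD8-positive and vesicle-bound, and CD8 cells' 90th-percentile brightness under 279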;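 as to vesicle binding response: mean PE anti-B7-1 fluorescence of CD8+ cells relative to row control; 100% = QL9-loaded vesicles with DMSO vehicle in the same plate row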); details: 2C mouse CD8+ T cells, at 7 µM, stronger effect = lower value; double positive events: measured here: CD8+/vesicle+ event percentage
[7] = target: Integrin beta-1 (Homo sapiens) + Integrin alpha-4 (Homo sapiens) (UniProt P13612+P05556); assay: alpha4beta1 integrin LIBS antibody binding reduction – U937 cells, HUTS-21 mAb, flow cytometry, validation set, VLA-4 allosteric modulator project, pilot screen (AID 2674;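 active = inhibition above 50%, about 3 SD of the validation set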;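 also: antibody binding induced by the VLA-4 ligand LDV present at three times its Kd; 0% = LDV ligand with antibody and no compound and 100% = antibody without LDV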); details: HUTS-21 LIBS mAb binding, at 6.7 µM, stronger effect = higher value, binding induced by LDV ligand
[8] = calorie-restriction mimetic ROS inhibitors, yeast – validation compound set, pilot screen (AID 2706;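 active = superoxide response below 65% of plate, a cut near 3 SD across the whole screen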;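 also: yeast exposed to compound for one week at 30 degrees C before staining; 100% = mean of all compound wells on the same plate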); details: S. cerevisiae aging, superoxide DHE fluorescence; at 10 µM; stronger effect = lower value
[9] = target: Beta-adrenergic receptor kinase 1 (Homo sapiens) (UniProt P25098); assay: GRK2 binders displacing RNA aptamer, biochemical, validation, human GRK2, bead flow cytometry (AID 488806;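 active = aptamer binding inhibition above 30%, about 3 SD of noise from non-fluorescent compounds; inactive = inhibition at or below 30%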); details: bead-bound GRK2, FAM-aptamer displacement, at 10 µM, stronger effect = higher value
[10] = target: Beta-2 adrenergic receptor (Homo sapiens) (UniProt P07550); assay: agonist-induced loss of surface beta2AR – cell-based, FAP fluorogen, flow cytometry, validation set, pilot screen (AID 504459;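 active = percent response above 42, roughly 3 SD of non-fluorescent test compounds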;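 also: agonist-driven loss of surface beta2AR via internalization measured by FAP dye flow cytometry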); details: Am2.2-beta2AR cells, at 10 µM, stronger effect = higher value
[11] = target: AP-2 complex subunit beta (Homo sapiens) (UniProt P63010); assay: beta-arrestin/AP2 interaction blockers – biochemical, validation set, GST-AP2 beads, flow cytometry, pilot screen (AID 504541;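 active = inhibition above 54%, about 3 SD of non-fluorescent compounds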;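 also: AP2 carries R879A mutation and is captured from E. coli lysate; bead-bound FITC arrestin peptide fluorescence measuring arrestin peptide binding to AP2; 0% = DMSO wells and 100% = excess unlabeled arrestin peptide control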); details: FITC arrestin peptide, at 10 µM, stronger effect = higher value, AP2 beta2 appendage fragment, R879A mutant
[12] = cytosolic pH regulators acting via V-ATPase – S. cerevisiae, pHLuorin, HTS validation (AID 504600; in the data active = response above about 15%;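 also: plate controls were DMSO for no effect and reference compound for full effect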); details: V-ATPase proton transport, at 10 µM, stronger effect = higher value
[13] = system: anti-desmoglein-3 scFv antibody binding to human DSG3; assay: blockers of pathogenic pemphigus antibody–desmoglein-3 binding – biochemical, validation compound set, bead-based, flow cytometry, pilot screen (AID 588368;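 active = binding below the plate cutoff, the plate median minus 3 SD, with a reading above zero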;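 also: signal is the median channel fluorescence of bead-bound GFP antibody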); details: Protein G beads, DSG3-Fc, scFv-GFP binding, at 10 µM, stronger effect = lower value
[14] = Nile Red efflux blockade in pump-expressing yeast – validation compound set, multiplex, phenotypic, pilot screen (AID 588506);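 also: Nile Red retained in cells so higher fluorescence means more efflux inhibition; 0 = negative control wells and 1 = enniatin B 25 µM full block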; details: S. cerevisiae pump-expressing triplex, Nile Red efflux flow cytometry; at 10 µM; stronger effect = higher value; the pumps come from Candida albicans
[15] = target: ATP-binding cassette sub-family B member 6 (Homo sapiens) (UniProt Q9NP58); assay: blockers of ABCB6-driven porphyrin uptake – K562-ABCB6 cells, flow cytometry, validation set, pilot screen (AID 588550;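 active = inhibition above the screen-wide mean plus 3 SD, about 51%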;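 also: 0% = DMSO wells and 100% = benzethonium chloride 70 µM positive control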); details: K562-ABCB6 porphyrin accumulation, 1 h, at 10 µM, stronger effect = higher value
[16] = AML differentiation inducers, ER-HoxA9 marrow cells – cell-based, GFP/MAC1 double positive, flow cytometry, validation set, primary screen (AID 588685;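 active = differentiation response of at least 50%, scaled between solvent and reference control, from cells with both markers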;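 also: compound exposure lasts four days before antibody staining and flow analysis; 0% = DMSO wells and 100% = 5 µM fulvestrant positive control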); details: stronger effect = higher value, normalized: vehicle 0, fulvestrant 100

Chain of Beta-2 adrenergic receptor (Homo sapiens) (P07550 whole entry, looked up): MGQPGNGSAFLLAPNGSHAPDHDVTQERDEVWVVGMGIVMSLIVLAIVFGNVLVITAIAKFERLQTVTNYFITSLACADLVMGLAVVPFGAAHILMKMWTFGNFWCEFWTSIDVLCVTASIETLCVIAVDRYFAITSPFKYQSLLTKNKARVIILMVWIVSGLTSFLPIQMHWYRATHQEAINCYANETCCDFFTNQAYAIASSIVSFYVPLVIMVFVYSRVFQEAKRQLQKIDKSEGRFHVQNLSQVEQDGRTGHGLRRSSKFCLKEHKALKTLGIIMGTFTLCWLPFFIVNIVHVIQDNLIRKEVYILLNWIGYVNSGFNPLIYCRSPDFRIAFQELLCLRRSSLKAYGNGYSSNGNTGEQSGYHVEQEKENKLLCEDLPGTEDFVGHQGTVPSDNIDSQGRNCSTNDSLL
Chain of AP-2 complex subunit beta (Homo sapiens) (P63010 whole entry, looked up, the tested form may be a part, one chain of several): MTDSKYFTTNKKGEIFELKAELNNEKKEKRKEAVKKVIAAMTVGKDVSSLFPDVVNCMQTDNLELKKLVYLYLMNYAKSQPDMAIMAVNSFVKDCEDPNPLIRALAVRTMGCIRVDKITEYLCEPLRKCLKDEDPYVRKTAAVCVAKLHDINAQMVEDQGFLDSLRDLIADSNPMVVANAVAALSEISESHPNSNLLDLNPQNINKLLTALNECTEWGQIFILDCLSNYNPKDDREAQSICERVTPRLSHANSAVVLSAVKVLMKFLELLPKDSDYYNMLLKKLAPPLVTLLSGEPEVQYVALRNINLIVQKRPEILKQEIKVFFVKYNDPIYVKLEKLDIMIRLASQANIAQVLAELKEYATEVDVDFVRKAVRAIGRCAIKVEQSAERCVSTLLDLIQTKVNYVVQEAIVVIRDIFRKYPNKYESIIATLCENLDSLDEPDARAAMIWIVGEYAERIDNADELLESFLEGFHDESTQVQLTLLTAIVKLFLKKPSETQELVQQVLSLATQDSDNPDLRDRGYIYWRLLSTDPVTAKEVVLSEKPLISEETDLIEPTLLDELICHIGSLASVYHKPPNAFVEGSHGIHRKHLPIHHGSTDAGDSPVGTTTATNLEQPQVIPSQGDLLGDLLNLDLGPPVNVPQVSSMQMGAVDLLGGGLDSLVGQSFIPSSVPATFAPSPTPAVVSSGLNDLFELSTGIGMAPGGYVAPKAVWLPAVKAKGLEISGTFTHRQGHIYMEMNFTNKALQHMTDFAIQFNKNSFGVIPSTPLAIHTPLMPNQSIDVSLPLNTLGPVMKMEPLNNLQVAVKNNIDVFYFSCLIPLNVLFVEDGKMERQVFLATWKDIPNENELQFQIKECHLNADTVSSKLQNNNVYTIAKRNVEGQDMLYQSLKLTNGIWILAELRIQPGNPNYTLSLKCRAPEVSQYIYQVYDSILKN
Chain of Beta-adrenergic receptor kinase 1 (Homo sapiens) (P25098 whole entry, looked up): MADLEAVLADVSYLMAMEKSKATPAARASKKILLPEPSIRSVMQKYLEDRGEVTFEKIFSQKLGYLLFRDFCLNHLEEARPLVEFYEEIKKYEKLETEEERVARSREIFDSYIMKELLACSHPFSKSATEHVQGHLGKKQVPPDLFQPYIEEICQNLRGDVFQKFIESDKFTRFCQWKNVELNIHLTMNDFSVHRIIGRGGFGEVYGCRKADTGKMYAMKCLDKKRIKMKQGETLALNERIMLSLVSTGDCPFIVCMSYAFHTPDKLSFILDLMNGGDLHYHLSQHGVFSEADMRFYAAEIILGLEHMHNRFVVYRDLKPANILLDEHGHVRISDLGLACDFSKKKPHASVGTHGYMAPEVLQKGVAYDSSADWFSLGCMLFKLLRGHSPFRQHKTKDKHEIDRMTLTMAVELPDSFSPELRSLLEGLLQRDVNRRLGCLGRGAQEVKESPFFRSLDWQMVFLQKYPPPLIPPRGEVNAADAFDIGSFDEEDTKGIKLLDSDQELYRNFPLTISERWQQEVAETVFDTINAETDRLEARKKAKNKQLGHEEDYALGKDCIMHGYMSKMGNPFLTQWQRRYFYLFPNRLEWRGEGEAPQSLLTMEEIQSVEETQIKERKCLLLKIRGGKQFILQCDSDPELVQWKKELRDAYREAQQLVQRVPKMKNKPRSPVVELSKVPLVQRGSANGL
Chain of Integrin beta-1 (Homo sapiens) + Integrin alpha-4 (Homo sapiens) (P05556 whole entry, looked up): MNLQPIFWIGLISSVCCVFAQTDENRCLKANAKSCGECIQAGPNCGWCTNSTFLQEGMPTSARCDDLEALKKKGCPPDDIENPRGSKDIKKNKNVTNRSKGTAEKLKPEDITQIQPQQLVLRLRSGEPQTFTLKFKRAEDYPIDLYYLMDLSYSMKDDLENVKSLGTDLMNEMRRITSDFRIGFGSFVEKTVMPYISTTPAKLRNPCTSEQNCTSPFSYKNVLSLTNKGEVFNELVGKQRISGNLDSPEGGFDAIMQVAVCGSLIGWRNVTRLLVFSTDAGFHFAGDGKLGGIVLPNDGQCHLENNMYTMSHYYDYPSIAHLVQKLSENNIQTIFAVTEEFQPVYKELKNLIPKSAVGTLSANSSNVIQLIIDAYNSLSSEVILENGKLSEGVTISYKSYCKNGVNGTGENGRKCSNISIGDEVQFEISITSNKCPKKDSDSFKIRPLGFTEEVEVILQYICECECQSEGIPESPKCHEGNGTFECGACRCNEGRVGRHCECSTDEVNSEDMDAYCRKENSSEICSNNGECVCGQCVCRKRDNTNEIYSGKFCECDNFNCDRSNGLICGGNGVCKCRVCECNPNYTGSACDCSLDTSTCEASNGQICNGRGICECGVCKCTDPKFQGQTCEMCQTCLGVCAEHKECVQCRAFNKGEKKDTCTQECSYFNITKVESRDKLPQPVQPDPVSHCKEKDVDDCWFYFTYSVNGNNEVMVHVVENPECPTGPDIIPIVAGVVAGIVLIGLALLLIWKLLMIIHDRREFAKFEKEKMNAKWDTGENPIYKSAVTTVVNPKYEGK
Chain of Integrin beta-1 (Homo sapiens) + Integrin alpha-4 (Homo sapiens) (P13612 whole entry, looked up): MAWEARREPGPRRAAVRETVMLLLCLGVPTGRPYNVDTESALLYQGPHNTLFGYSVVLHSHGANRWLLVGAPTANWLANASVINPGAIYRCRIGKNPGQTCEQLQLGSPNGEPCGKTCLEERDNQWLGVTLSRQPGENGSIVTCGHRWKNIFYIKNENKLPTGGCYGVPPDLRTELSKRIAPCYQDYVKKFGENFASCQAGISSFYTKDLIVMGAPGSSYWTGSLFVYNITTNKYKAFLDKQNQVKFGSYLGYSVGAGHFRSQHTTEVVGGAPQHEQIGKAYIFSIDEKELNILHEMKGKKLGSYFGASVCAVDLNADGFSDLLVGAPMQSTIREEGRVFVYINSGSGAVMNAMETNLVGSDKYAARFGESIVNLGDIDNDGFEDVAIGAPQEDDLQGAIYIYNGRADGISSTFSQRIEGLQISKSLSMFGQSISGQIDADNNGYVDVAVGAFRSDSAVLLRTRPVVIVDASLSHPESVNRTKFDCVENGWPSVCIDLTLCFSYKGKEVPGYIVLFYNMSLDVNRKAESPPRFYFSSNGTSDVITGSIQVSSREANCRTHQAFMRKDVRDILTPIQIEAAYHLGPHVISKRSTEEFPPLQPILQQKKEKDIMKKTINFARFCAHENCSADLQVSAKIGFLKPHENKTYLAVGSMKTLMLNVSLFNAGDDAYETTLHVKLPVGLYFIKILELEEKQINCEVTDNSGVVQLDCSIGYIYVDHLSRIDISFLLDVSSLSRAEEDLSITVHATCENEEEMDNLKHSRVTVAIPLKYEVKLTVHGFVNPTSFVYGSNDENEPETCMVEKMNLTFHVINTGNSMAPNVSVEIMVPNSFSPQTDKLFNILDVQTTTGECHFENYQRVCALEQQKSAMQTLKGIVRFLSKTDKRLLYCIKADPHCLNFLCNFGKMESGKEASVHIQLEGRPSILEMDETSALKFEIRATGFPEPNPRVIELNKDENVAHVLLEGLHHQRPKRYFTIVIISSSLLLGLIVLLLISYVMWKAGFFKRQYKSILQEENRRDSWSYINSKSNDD
Chain of ATP-binding cassette sub-family B member 6 (Homo sapiens) (Q9NP58 whole entry, looked up): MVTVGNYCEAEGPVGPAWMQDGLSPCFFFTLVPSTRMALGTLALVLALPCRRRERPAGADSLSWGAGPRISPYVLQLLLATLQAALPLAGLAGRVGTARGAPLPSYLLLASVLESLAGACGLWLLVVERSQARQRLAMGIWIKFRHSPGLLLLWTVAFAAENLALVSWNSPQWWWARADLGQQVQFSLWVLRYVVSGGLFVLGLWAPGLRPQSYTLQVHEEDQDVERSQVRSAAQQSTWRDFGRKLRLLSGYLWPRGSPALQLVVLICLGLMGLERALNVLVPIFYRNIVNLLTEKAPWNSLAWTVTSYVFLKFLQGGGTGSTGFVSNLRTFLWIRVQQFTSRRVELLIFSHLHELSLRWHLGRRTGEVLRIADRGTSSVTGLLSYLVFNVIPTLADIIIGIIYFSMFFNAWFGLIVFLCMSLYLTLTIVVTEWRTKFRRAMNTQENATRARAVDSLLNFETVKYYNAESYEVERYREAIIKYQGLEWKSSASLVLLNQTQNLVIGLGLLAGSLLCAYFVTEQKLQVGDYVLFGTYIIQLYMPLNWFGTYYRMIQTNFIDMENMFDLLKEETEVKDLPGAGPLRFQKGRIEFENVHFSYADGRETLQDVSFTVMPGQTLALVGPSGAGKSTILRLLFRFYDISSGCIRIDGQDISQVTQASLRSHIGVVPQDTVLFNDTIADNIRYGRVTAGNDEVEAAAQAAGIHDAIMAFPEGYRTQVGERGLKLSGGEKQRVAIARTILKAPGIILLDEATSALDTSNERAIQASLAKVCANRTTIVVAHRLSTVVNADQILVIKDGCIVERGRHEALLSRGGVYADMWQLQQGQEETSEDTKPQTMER

CCCCCCCCCC(=O)OCC(O)CO (stereo not drawn)
percent of DMSO control GFP [1]: 105% (inactive) | GFP response vs DMSO [2]: 105% (inactive) | percent response of DMSO control [3]: 102% (inactive) | GFP response vs DMSO [4]: 103% (inactive) | GFP response, % of DMSO [5]: 93.4% (inactive) | double positive events [6]: 65.4% | vesicle binding response [6]: 163% (inactive) | inhibition [7]: -10.8% (inactive) | superoxide response (% of plate) [8]: 116% (inactive) | aptamer binding inhibition [9]: 4% (inactive) | response [10]: -2% (inactive) | inhibition [11]: 59.4% (active) | response [12]: -4.17% (inactive) | binding (% of control) [13]: 96.3% (inactive) | efflux inhibition (fraction of control) [14]: 0.18 (inactive) | inhibition [15]: 5% (inactive) | differentiation response [16]: 9.04% (inactive)

O=c1[nH]cnc2[nH]ncc12
percent of DMSO control GFP [1]: 103% (inactive) | GFP response vs DMSO [2]: 103% (inactive) | percent response of DMSO control [3]: 96.5% (inactive) | GFP response vs DMSO [4]: 90.4% (inactive) | GFP response, % of DMSO [5]: 95% (inactive) | double positive events [6]: 55.6% | vesicle binding response [6]: 154% (inactive) | inhibition [7]: 15% (inactive) | superoxide response (% of plate) [8]: 98% (inactive) | aptamer binding inhibition [9]: 0% (inactive) | response [10]: -2.08% (inactive) | inhibition [11]: 2.53% (inactive) | response [12]: -1.12% (inactive) | binding (% of control) [13]: 103% (inactive) | efflux inhibition (fraction of control) [14]: 0.005 (inactive) | inhibition [15]: -64% (inactive) | differentiation response [16]: 7.13% (inactive)

Cc1cc(C)nc(NS(=O)(=O)c2ccc(N)cc2)n1
percent of DMSO control GFP [1]: 108% (inactive) | GFP response vs DMSO [2]: 98.3% (inactive) | percent response of DMSO control [3]: 116% (inactive) | GFP response vs DMSO [4]: 90.1% (inactive) | GFP response, % of DMSO [5]: 104% (inactive) | double positive events [6]: 65.7% | vesicle binding response [6]: 216% (inactive) | inhibition [7]: -5.64% (inactive) | superoxide response (% of plate) [8]: 95.6% (inactive) | aptamer binding inhibition [9]: 1% (inactive) | response [10]: -4.61% (inactive) | inhibition [11]: -9.4% (inactive) | response [12]: -1.72% (inactive) | binding (% of control) [13]: 90.1% (inactive) | efflux inhibition (fraction of control) [14]: 0.11 (inactive) | inhibition [15]: -1% (inactive) | differentiation response [16]: 6.11% (inactive)

NC(=O)c1ccccc1O
percent of DMSO control GFP [1]: 103% (inactive) | GFP response vs DMSO [2]: 108% (inactive) | percent response of DMSO control [3]: 92.8% (inactive) | GFP response vs DMSO [4]: 95.8% (inactive) | GFP response, % of DMSO [5]: 97.4% (inactive) | double positive events [6]: 64.5% | vesicle binding response [6]: 199% (inactive) | inhibition [7]: 11.1% (inactive) | superoxide response (% of plate) [8]: 95.9% (inactive) | aptamer binding inhibition [9]: -1% (inactive) | response [10]: 6.88% (inactive) | inhibition [11]: 33.5% (inactive) | response [12]: -2.79% (inactive) | binding (% of control) [13]: 100% (inactive) | efflux inhibition (fraction of control) [14]: 1.03 (active) | inhibition [15]: 3% (inactive) | differentiation response [16]: 10.3% (inactive)

CC(C)OC(=O)CC12CN3CN(C1)CC(CC(=O)OC(C)C)(C3)C2=O
percent of DMSO control GFP [1]: 99.5% (inactive) | GFP response vs DMSO [2]: 115% (inactive) | percent response of DMSO control [3]: 90.1% (inactive) | GFP response vs DMSO [4]: 119% (inactive) | GFP response, % of DMSO [5]: 105% (inactive) | double positive events [6]: 60.5% | vesicle binding response [6]: 179% (inactive) | inhibition [7]: -0.43% (inactive) | superoxide response (% of plate) [8]: 92.3% (inactive) | aptamer binding inhibition [9]: 1% (inactive) | response [10]: -2.44% (inactive) | inhibition [11]: 11.2% (inactive) | response [12]: -2% (inactive) | binding (% of control) [13]: 103% (inactive) | efflux inhibition (fraction of control) [14]: 0.12 (inactive) | inhibition [15]: 11% (inactive) | differentiation response [16]: 39.2% (inactive)

Cc1[nH]c2ccccc2c1C(=O)C(=O)NCc1ccco1
percent of DMSO control GFP [1]: 103% (inactive) | GFP response vs DMSO [2]: 104% (inactive) | percent response of DMSO control [3]: 101% (inactive) | GFP response vs DMSO [4]: 112% (inactive) | GFP response, % of DMSO [5]: 113% (inactive) | double positive events [6]: 62% | vesicle binding response [6]: 151% (inactive) | inhibition [7]: -14.7% (inactive) | superoxide response (% of plate) [8]: 97.1% (inactive) | aptamer binding inhibition [9]: 8% (inactive) | response [10]: -22.4% (inactive) | inhibition [11]: 5.02% (inactive) | response [12]: -4.14% (inactive) | binding (% of control) [13]: 106% (inactive) | efflux inhibition (fraction of control) [14]: -0.04 (inactive) | inhibition [15]: 4% (inactive) | differentiation response [16]: -4% (inactive)

COCCN(CCOC)Cc1c(C)[nH]c2c(C)c(C)ccc2c1=O
percent of DMSO control GFP [1]: 103% (inactive) | GFP response vs DMSO [2]: 108% (inactive) | percent response of DMSO control [3]: 97.6% (inactive) | GFP response vs DMSO [4]: 93.7% (inactive) | GFP response, % of DMSO [5]: 102% (inactive) | double positive events [6]: 63.2% | vesicle binding response [6]: 132% (inactive) | inhibition [7]: -2.43% (inactive) | superoxide response (% of plate) [8]: 99.3% (inactive) | aptamer binding inhibition [9]: 0% (inactive) | response [10]: 4.86% (inactive) | inhibition [11]: -8.42% (inactive) | response [12]: 5.64% (inactive) | binding (% of control) [13]: 105% (inactive) | efflux inhibition (fraction of control) [14]: -0.29 (inactive) | inhibition [15]: -9% (inactive) | differentiation response [16]: -10.4% (inactive)

O=C(O)CP(=O)(O)O
percent of DMSO control GFP [1]: 97.2% (inactive) | GFP response vs DMSO [2]: 105% (inactive) | percent response of DMSO control [3]: 93.4% (inactive) | GFP response vs DMSO [4]: 105% (inactive) | GFP response, % of DMSO [5]: 96.8% (inactive) | double positive events [6]: 66.7% | vesicle binding response [6]: 206% (inactive) | inhibition [7]: 11% (inactive) | superoxide response (% of plate) [8]: 99% (inactive) | aptamer binding inhibition [9]: 6% (inactive) | response [10]: 6.2% (inactive) | inhibition [11]: 3.17% (inactive) | response [12]: -1.85% (inactive) | binding (% of control) [13]: 105% (inactive) | efflux inhibition (fraction of control) [14]: 0.03 (inactive) | inhibition [15]: 16% (inactive) | differentiation response [16]: -4.57% (inactive)

COc1cc2c(cc1OC)-c1nnc(C)n1C(C)(C)C2
percent of DMSO control GFP [1]: 100% (inactive) | GFP response vs DMSO [2]: 94.1% (inactive) | percent response of DMSO control [3]: 107% (inactive) | GFP response vs DMSO [4]: 102% (inactive) | GFP response, % of DMSO [5]: 100% (inactive) | double positive events [6]: 59.4% | vesicle binding response [6]: 211% (inactive) | inhibition [7]: -1.79% (inactive) | superoxide response (% of plate) [8]: 94.7% (inactive) | aptamer binding inhibition [9]: 2% (inactive) | response [10]: 3.64% (inactive) | inhibition [11]: -4.56% (inactive) | response [12]: 7.5% (inactive) | binding (% of control) [13]: 100% (inactive) | efflux inhibition (fraction of control) [14]: -0.21 (inactive) | inhibition [15]: 4% (inactive) | differentiation response [16]: -28% (inactive)
